This is a sample that favours compounds with a hit; in the whole collection about 19% have one here.
IL1B secr inh: qHTS for Inhibitors of Inflammasome Signaling: IL-1-beta AlphaLISA Primary Screen; THP-1 LPS/ATP IL-1B secretion, AlphaLISA, 16 h; active compounds read low; activity change, % at 57.5 µM; 360,000 compounds, 4.7% hits; in the data active means activity change below about -50%; inconclusive means mostly about -30% to -49%
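THP-1 cells pretreated 1 hr with compounds (up to 57.5 uM final), then stimulated with LPS (250 ng/mL final) plus ATP (1.25 mM final); secreted IL-1B measured by AlphaLISA after 16 hr, decreased signal indicating inhibition.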
DT40 TDP1 CPT: qHTS for Inhibitors of human tyrosyl-DNA phosphodiesterase 1 (TDP1): qHTS in cells in presence of CPT; chicken DT40 Tdp1-/-;hTDP1 cells + 20 nM CPT, ATP luminescence, 48 h; Potency, µM (highest dose often 46.2 µM), without a hit: at the top dose activity change, negative = growth inhibition, actives largely listed as inhibitors; 420,000 compounds, 12% hits; further: potency means the concentration at half of the fitted maximal effect; nearly all actives have a fitted effect of over 55% in size
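Chicken DT40 Tdp1-/- cells stably complemented with human TDP1 were seeded at 400 cells/well in medium containing 20 nM camptothecin, exposed to pin-transferred compounds, and grown at 37 °C for at least 48 hr. Viability was read as ATP luminescence.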
HT1080NT lethal: qHTS for induction of synthetic lethality in tumor cells producing 2HG: qHTS for the HT-1080-NT fibrosarcoma cell line; HT-1080-NT fibrosarcoma viability, CellTiter-Glo ATP luminescence, 48 h; Potency, µM (doses to about 46.1 µM), without a hit: top-dose activity, negative = less viability, hits mostly cytotoxic; 360,000 compounds, 1.6% hits; AID 686970, 2013;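 further: NT is the 2HG producing partner of a matched IDH1 knockdown line; potency means the concentration at half of the fitted maximal effect; 0% = DMSO-treated cells and -100% = media-only wells without cells; nearly all actives have a fitted effect of over 55% in size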
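750 cells/well, RPMI + 5% FBS; 2 h settle, compound pin-transfer, 48 h at 37 degrees C. CellTiter-Glo 10 min RT, luminescence. Normalized to DMSO and media-only wells.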
ELG1 DNA repair: qHTS screen for small molecules that inhibit ELG1-dependent DNA repair in human embryonic kidney (HEK293T) cells expressing luciferase-tagged ELG1; HEK293T ELG1-luciferase reporter, luminescence, 16 h; DNA damage induced by 5-fluorouridine; Potency, µM (top dose mostly 46.1 µM), without a hit: at the top dose activity change, negative = inhibition, usual class: inhibitors; 330,000 compounds, 2.3% hits; AID 504467, 2011; further: potency means the concentration at half of the fitted maximal effect; nearly all actives have a fitted effect of over 55% in size
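Overnight (16 hr) co-exposure of 2,000 cells/well to 5-fluorouridine and compound at 37 °C preceded detection. Luciferase was quantified via ONE-Glo luminescence; loss of signal denotes inhibition.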
DT40 TDP1 no CPT: qHTS for Inhibitors of human tyrosyl-DNA phosphodiesterase 1 (TDP1): qHTS in cells in absence of CPT | DT40 Tdp1-/- hTDP1 cells, no CPT, ATP luminescence, 48 h | Potency, µM (doses to about 46.2 µM), for inactives: top-dose activity change, negative = growth inhibition, hits mostly inhibitors | 420,000 compounds, 15% hits | AID 686978, 2013; further: potency means the concentration at half of the fitted maximal effect; nearly all actives have a fitted effect of over 55% in size
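Chicken DT40 Tdp1-/- cells complemented with human TDP1, screened without camptothecin (DMSO vehicle only), 400 cells/well. Compounds pin-transferred, cells incubated at 37 °C for at least 48 hr. Growth read as ATP-dependent luminescence (CellTiter-Glo, 30 min at RT).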
HT1080 IDH1KD tx: qHTS for induction of synthetic lethality in tumor cells producing 2HG: qHTS for the HT-1080-IDH1KD cell line; HT-1080 IDH1 knockdown viability, ATP luminescence, 48 h; Potency, µM (titrated, usually from 46.1 µM), inactives show at the top dose activity, negative = toxicity, most hits filed as cytotoxic; 360,000 compounds, 2% hits;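 further: potency means the concentration at half of the fitted maximal effect; 0% = DMSO wells and -100% = cell-free medium wells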
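In this qHTS, HT-1080 cells depleted of IDH1 are exposed for 48 h at 37 °C to compound titrations. Toxicity is scored from CellTiter-Glo luminescence, with DMSO as full viability and medium alone as none.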
Starred values were filed as active, the others as inactive; u = inconclusive; x = no result given; [ ] = another dose, or the depositor's remark. Unless noted, the call rests on the fitted dose curve; in most records, active means well fitted curve in the direction sought with a large enough effect; inconclusive means small, poorly fitted or top-dose-only effect, or another doubt; inactive means no such curve, though single readings can be large; an effect the other way counts as inactive or inconclusive. Unless noted, on the % scale 0 is the no-effect control and ±100 the full control effect.

SMILES | IL1B secr inh | DT40 TDP1 CPT | HT1080NT lethal | ELG1 DNA repair | DT40 TDP1 no CPT | HT1080 IDH1KD tx
Cc1ncc(CN2CCCC(C(=O)c3sccc3C)C2)s1 (configuration not stated) | 49 | u | -8% | -3% | -20% | -2%
CN(C(=O)CSc1nc2ccc(NC(=O)COc3ccc(Cl)cc3)cc2s1)c1ccccc1 | x | 13µM* | x | x | 10µM* | x
COCCO[C@H]1CC[C@@]2(C)C(=CCC3C2CC[C@@]2(C)C3CC[C@]2(C)O)C1 (some centres not stated) | -72* | u | -7% | 18µM* | 12µM* | -4%
CC1=CC(C)CC(C)OC(=O)CC(c2ccc(O)cc2)NC(=O)C(Cc2c(Br)[nH]c3ccccc23)N(C)C(=O)C(C)NC(=O)C(C)C1 (configuration not stated) | -4 | 0.026µM* | 1.3µM* | x | 0.015µM* | 0.052µM*
CN1CCCC2(CCN(C(=O)Oc3ccccc3)CC2)C1 | x | 14% | x | x | -5% | x
Cc1ccc(C)c(N2CCN(C(=O)CCNS(=O)(=O)c3ccc4c(c3)oc(=O)n4C)CC2)c1 | 3 | u | -16% | u | u | -2%
CC(C)(C)c1ccc(/C=C2\Oc3cc(OC(=O)N4CCOCC4)ccc3C2=O)cc1 | -77* | 16µM* | 21µM* | 0% | 26µM* | 18µM*
CC(C)NCC(O)c1ccc(N)c(C#N)c1 (configuration not stated) | x | -9%[92.5 µM] | x | x | -1%[92.5 µM] | x
c1cc2c(cc1C1OC[C@@H]3C(c4ccc5c(c4)OCO5)OCC13)OCO2 (some centres not stated) | x | -25% | x | x | u | x
CCc1ccccc1N1C(=O)N(Cc2ccccc2C)c2ccccc2S1(=O)=O | x | u | x | x | 16µM* | x
CCc1cc(-c2cnnn2Cc2ccc3ccccc3c2)ccc1-c1cn(CC(C)C)nn1 | 6 | 26µM* | 4% | x | 21µM* | 7%
Nc1nc(N)c2nc(CNc3ccc(C(=O)N[C@@H](CCC(=O)O)C(=O)O)cc3)cnc2n1 | x | u | x | x | 16µM* | x
COc1cc(Cl)c(C)cc1NC(=O)CCCn1c(=O)oc2ccccc21 | 0 | -23% | 1% | -2% | u | -2%
N#CCCn1cc(C(=O)Nc2ccccc2Cl)c(-c2ccc(F)cc2)n1 | 7 | 8% | -19% | -8% | -2% | -6%
CC(C)c1ccc(NC(=O)C2CCC(CNS(=O)(=O)c3ccc4c(c3)CCCC(=O)N4)CC2)cc1 (configuration not stated) | x | 13µM* | x | x | 16µM* | x
COc1ccc(C(=O)C2CCCN(CCO)C2)c(C)c1 (configuration not stated) | 19 | -14% | -1% | 1% | u | -2%
Cc1ccc(S(=O)(=O)NC(Cc2cnc[nH]2)C(=O)O)cc1 (configuration not stated) | 6 | -1% | 17% | -2% | 7% | 15%
COC(=O)C1=C(c2cc3ccccc3s2)C[C@@H]2CC[C@H]1N2C(=O)N1CCC(O)CC1 | 10 | 15µM* | 20% | x | 23µM* | 0%
CCCCN1C(=O)NC(=O)C2(Cc3c(nc4ccccn4c3=O)N3CCc4ccccc4C32)C1=O (configuration not stated) | 21 | -19% | -10% | u | -15% | 1%
CN(C)C(=O)Oc1ccc(Br)cc1C(=O)Nc1ccc(F)c(Cl)c1 | -59* | 23µM* | u | -17% | 23µM* | u
Oc1ccc2c3c1O[C@H]1[C@@H](O)CC[C@@]4(O)C(C2)N(CC2CCC2)CCC314 (some centres not stated) | x | 2% | 9% | x | -8% | 16%
CCOc1cc2[nH]c(=O)n(CCCCC(=O)N3CCN(c4ccccc4)CC3)c(=O)c2cc1OCC | x | u | x | x | 5.2µM* | x
Cc1occc1C(=O)Nc1cccc(-c2nc(CNC(=O)c3cccc(C#CC(C)(C)O)c3)c(C)o2)c1 | x | -4%[9.04 µM] | x | x | 21µM* | x
CCc1ccc(CNC(=O)C2CCN(C(=O)c3ccc(-n4c(C)cc5ccccc54)s3)CC2)cc1 | x | 10µM* | x | x | 18µM* | x
CCCCCn1c(=O)c(C(=O)Nc2nc(CC(=O)OCC)cs2)c(O)c2ccccc21 | -3 | 4.1µM* | 11% | u | 4.6µM* | 8%
SMILES | IL1B secr inh | DT40 TDP1 CPT | HT1080NT lethal | ELG1 DNA repair | DT40 TDP1 no CPT | HT1080 IDH1KD tx
C=CCn1c(=O)c(C=Nc2cccnc2Cl)c(O)n(CCCC)c1=O | -9 | -2% | 4% | 11% | -9% | 0%
COc1cc([N+](=O)[O-])cc([N+](=O)[O-])c1N | x | -5% | x | x | -20% | x
COc1ccc(C(CC(=O)c2ccc3c(c2)OCO3)c2c(O)c3ccccc3oc2=O)cc1OC (configuration not stated) | 0 | -19% | -5% | x | 23µM* | 2%
Cc1noc(C)c1C(=O)N1CCC[C@@]2(CCN(CC(C)C)C2)C1 | x | -9% | x | x | -13% | x
Clc1ccc2c(c1)C(c1ccccc1Cl)=NCc1nncn1-2 | 11 | -27% | -7% | 2% | -7% | -4%
CCc1cc(=O)oc2c(C)c(OCC(=O)N3CCC[C@@H]3C(=O)O)ccc12 | 13 | 6% | 3% | u | -3% | 7%
CCN1C[C@@]2(COC(=O)c3ccccc3N3C(=O)CC(C)C3=O)CC[C@H](OC)[C@]34C5C[C@@H]6[C@@H](OC)C[C@@](O)(C5[C@H]6OC)[C@@](O)(C13)[C@@H](OC)C24 (some centres not stated) | x | -6% | x | x | 0% | x
CN1CCN(S(=O)(=O)c2ccc(Cl)nc2)CC1 | 28 | 11% | 19% | u | -1% | 24%
CSc1ccc(C(=O)C2CCCN(Cc3cc4ccccc4[nH]3)C2)cc1 (configuration not stated) | -100* | u | 23µM* | u | u | u
c1ccc(-c2ccc(CN3Cc4ccccc4-n4nncc4C3)cc2)cc1 | 49 | 4.6µM* | -15% | x | 5.2µM* | -19%
O=C(O)/C=C/CO | x | -3% | x | x | -4% | x
O=C(CN1CCN(S(=O)(=O)c2cc(Br)ccc2Br)CC1)NCc1ccccc1Cl | -18 | u | -9% | x | u | -25%

Compound activity (PubChem BioAssay)
